Data as given in PubChem BioAssay (EPA / NIEHS).
Where “and” joins values, the source holds several entries; their conditions need not be identical. Equal entries are not always repeated. Calls of active or inactive are those of the source. Rule for the calls: active = hit-call score of the fitted dose curve at least 0.9, where 1 is the maximum; inactive = score below 0.9.

The compounds below were run on Intercellular Adhesion Molecule 1 (ICAM1), ICAM1 (gene 3383) (assay: BSK_KF3CT_ICAM1: BioMAP Diversity Plus: KF3CT Assay for Intercellular Adhesion Molecule 1 (ICAM1) Biomarker Activity (AID 2283067)). Conditions: primary human keratinocytes with fibroblasts; actives raise or lower the signal.
Procedure: BSK_KF3CT is a cell-based, multiplexed-readout assay that uses keratinocytes and foreskin fibroblasts, a human skin primary cell co-culture, with measurements taken at 24 hours after chemical dosing in a 96-well plate.BSK_KF3CT_ICAM1 is an assay component measured in the BSK_KF3CT assay. It measures ICAM-1 antibody related to regulation of gene expression using ELISA technology.Data from the assay component BSK_KF3CT_ICAM1 was analyzed into 1 assay endpoint. This assay endpoint, BSK_KF3CT_ICAM1, was analyzed with bidirectional fitting relative to DMSO as the negative control and baseline of activity. Using a type of binding reporter, gain or loss-of-signal activity can be used to understand changes in the signaling as they relate to the gene ICAM1. Furthermore, this assay endpoint can be referred to as a primary readout, because this assay has produced multiple assay endpoints where this one serves a signaling function. To generalize the intended target to other relatable targets, this assay endpoint is annotated to the cell adhesion molecules intended target family, where the subfamily is Immunoglobulin CAM.
The levels of cell surface (or secreted, indicated by the prefix "s") biomarker endpoints were measured by ELISA. Overt cytotoxicity to cells in confluent adherent cultures (all systems other than the BT system) was assessed by measuring total protein levels using sulforhodamine B (SRB) staining in parallel cultures at the time of biomarker measurements, indicated as SRB endpoints. For proliferation assays for adherent cell types, individual cell types are cultured at sub-confluence and relative cell numbers quantified by SRB staining at time points optimized for each system (48 h: 3C and CASM3C systems; 72 h: BT and HDF3CGF systems; 96 h: SAg system). SRB was performed by staining cells with 0.1% SRB after fixation with 10% TCA and reading wells at 560 nm.Viability and proliferation of PBMC (T cells) was quantified by Alamar Blue reduction for the SAg and BT systems. For PBMC viability (referred to as PBMC Cytotoxicity within the assay endpoint names), cells were plated (75,000/well in a 96-well plate) and then chemical samples added for 1 h before addition of activators, SEB and TSST-1 (20 ng/mL final concentration each). Cells were incubated for 90 h. Then, Alamar Blue (20 uL/well) (Invitrogen, Cat DAL1100) was added for 6 h, and the plates were read with a fluorescence microplate reader at 546/580 nm (excitation/emission). For PBMC proliferation, cells were plated and activated as above but incubated for only 16 h prior to addition of Alamar Blue. Plates were read after 6 h.
With `NC(=O)C(F)(F)C(F)(F)C(F)(F)C(F)(F)C(F)(F)C(F)(F)C(F)(F)F` the outcome was “inactive”.
For `NCC(F)(F)C(F)(F)C(F)(F)C(F)(F)C(F)(F)C(F)(F)F`, the outcome was “inactive”.
With `O=C1C=CC(=O)N1c1ccc(Cc2ccc(N3C(=O)C=CC3=O)cc2)cc1` the AC50 was 3.64 µM (active).
`Cc1cc(C)c(O)c(C(C)(C)C)c1` was tested, and the AC50 was 35.1 µM (active).
For `O=S(=O)(O)CCC(F)(F)C(F)(F)C(F)(F)C(F)(F)C(F)(F)C(F)(F)C(F)(F)C(F)(F)F`, the outcome was “inactive”.
In the case of `O=S(=O)(OCC(F)(F)F)C(F)(F)C(F)(F)C(F)(F)C(F)(F)F`, the outcome is reported as “inactive”.
In the case of `CNS(=O)(=O)C(F)(F)C(F)(F)C(F)(F)C(F)(F)C(F)(F)C(F)(F)C(F)(F)C(F)(F)F`, the outcome is reported as “inactive”.
For `O=C(F)C1(F)C(F)(F)C(F)(F)C(F)(F)C(F)(F)C1(F)F`, the outcome was “inactive”.
`C=CC(=O)OCC(F)(F)C(F)(F)C(F)(F)COC(=O)C=C` was tested, and the AC50 was 21.8 µM (active) and 21.3 µM (active).
For `O=C=NCc1cccc(CN=C=O)c1`, the outcome was “inactive”.
For `O=C(O)C(F)(F)OC(F)(F)C(F)(F)OC(F)(F)C(F)(F)OC(F)(F)F`, the outcome was “inactive”.
With `OCC(F)(F)C(F)(F)C(F)(F)C(F)(F)C(F)(F)C(F)(F)C(F)(F)C(F)(F)CO` the AC50 was 42.4 µM (active) and 42.7 µM (active).
For `O=C(c1ccccc1)c1ccc(O)cc1O`, the outcome was “inactive”.
With `FC(F)(F)C(F)(F)C(F)(F)CC1CO1` (stereo not given) the outcome was “inactive”.
For `C[C@]12CC[C@H]3C(=CCc4cc(O)ccc43)[C@@H]1CCC2=O`, the outcome was “inactive”.
`Cc1ccc(S(=O)(=O)C(I)I)cc1` was tested, and the AC50 was 3.07 µM (active).
For `O=S(=O)(Cl)C(F)(F)C(F)(F)C(F)(F)C(F)(F)C(F)(F)C(F)(F)C(F)(F)C(F)(F)F`, the outcome was “inactive”.
In the case of `CCN(CC)c1ccc2c(c1)Oc1cc(N(CC)CC)ccc1C21OC(=O)c2ccccc21`, the outcome is reported as “inactive”.
`NCC(F)(F)C(F)(F)C(F)(F)C(F)(F)C(F)(F)C(F)(F)C(F)(F)C(F)(F)F` was tested, and the outcome was “inactive”.
For `O=C(Cl)C(F)(F)C(F)(F)C(F)(F)C(F)(F)C(F)(F)C(F)(F)F`, the outcome was “inactive”.
With `CC1=CC2C3C=CC(C3)C2C1C` (stereo not given) the outcome was “inactive”.
With `CCOC(C=C(C)CCC=C(C)C)OCC` the outcome was “inactive”.
`FC(F)(F)C(F)(F)C(F)(F)C(F)(F)C(F)(F)C(F)(F)C(F)(F)CCI` was tested, and the outcome was “inactive”.
With `O=C(O)C(F)(F)C(F)(F)C(F)(F)OC(F)(C(F)(F)F)C(F)(F)F` the outcome was “inactive”.
In the case of `OCC(F)(F)C(F)(F)C(F)(F)C(F)(F)C(F)(F)C(F)(F)CO`, the outcome is reported as “inactive”.
For `OC(O)C(F)(F)C(F)(F)F`, the outcome was “inactive”.
`OCCCC(F)(F)C(F)(F)C(F)(F)C(F)(F)C(F)(F)C(F)(F)C(F)(F)C(F)(F)F` was tested, and the AC50 was 12.8 µM (active) and 11.7 µM (active).
For `O=C(O)C(F)(F)C(F)(F)C(F)(F)OC(F)(F)F`, the outcome was “inactive”.
`O=C(O)C(F)(F)C(F)(F)C(F)(F)C(=O)O` was tested, and the outcome was “inactive”.
With `OCC(O)CC(F)(F)C(F)(F)C(F)(F)C(F)(F)C(F)(F)C(F)(F)C(F)(F)C(F)(F)F` (stereo not given) the outcome was “inactive”.
`Brc1nc2ccccc2s1` was tested, and the outcome was “inactive”.
With `CCN(CC)c1ccc(C=O)cc1` the outcome was “inactive”.
With `O=C(Cl)C(F)(F)C(F)(F)C(F)(F)C(F)(F)C(F)(F)C(F)(F)C(F)(F)F` the outcome was “inactive”.
In the case of `O=S(=O)(O)CCC(F)(F)C(F)(F)C(F)(F)C(F)(F)F`, the outcome is reported as “inactive”.
For `O=C1c2c(O)ccc(Nc3ccc(CCO)cc3)c2C(=O)c2c([N+](=O)[O-])ccc(O)c21`, the AC50 was 15.2 µM (active).
`OCCCCC(F)(F)C(F)(F)C(F)(F)C(F)(F)F` was tested, and the outcome was “inactive”.
For `C=C(C)C(=O)OCC(F)(F)C(F)(F)C(F)(F)C(F)F`, the outcome was “inactive”.
For `CCOC(=O)CC(=O)C(F)(F)C(F)(F)F`, the outcome was “inactive”.
With `Nc1cc([N+](=O)[O-])cc(Cl)c1O` the outcome was “inactive”.
With `CC(C)(C)c1cc(CCC(=O)NCCCCCCNC(=O)CCc2cc(C(C)(C)C)c(O)c(C(C)(C)C)c2)cc(C(C)(C)C)c1O` the outcome was “inactive”.
